Screening results deposited in PubChem by National Center for Advancing Translational Sciences (NCATS).
This excerpt belongs to a sample that is enriched for hits.
Cruzain inh noDet: blocks cruzain activity in detergent-free assay | P25779 | purified cruzain, Z-FR-AMC fluorescence, no detergent | Potency, µM, without a hit: max response, negative = inhibition, hits mostly inhibitors | 200,000 compounds, 2.3% hits | AID 1476;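 also: plate controls were enzyme without inhibitor for no effect and buffer without enzyme for full effect; nearly all actives have a fitted effect of over 40% in size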
Target sequence (P25779 123-467 limits assumed): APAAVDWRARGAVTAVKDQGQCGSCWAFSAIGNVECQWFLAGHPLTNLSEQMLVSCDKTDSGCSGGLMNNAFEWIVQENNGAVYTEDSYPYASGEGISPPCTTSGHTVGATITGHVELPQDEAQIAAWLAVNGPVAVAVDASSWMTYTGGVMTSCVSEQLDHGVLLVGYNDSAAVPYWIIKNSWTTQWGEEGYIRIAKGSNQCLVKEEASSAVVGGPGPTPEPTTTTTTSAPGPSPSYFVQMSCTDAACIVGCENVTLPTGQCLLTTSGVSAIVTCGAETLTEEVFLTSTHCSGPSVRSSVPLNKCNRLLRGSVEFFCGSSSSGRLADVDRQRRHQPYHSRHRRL
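Purified cruzain at 1.5 nM, pre-incubated 15 min with compound at room temperature in 100 mM sodium acetate pH 5.5, 5 mM DTT, 0.00005% Triton X-100. Reaction started with 2 uM Z-FR-AMC; AMC fluorescence increase over 60 s gives rate.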
Cruzain Triton: cruzain (T. cruzi) inhibition with detergent. P25779. purified cruzain, Z-FR-AMC fluorescence, 0.01% Triton. Potency, µM, for inactives: max response, negative = inhibition, actives largely listed as inhibitors. 200,000 compounds, 0.43% hits. AID 1478;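 also: plate controls were neutral wells for no effect and buffer without enzyme for full effect; nearly all actives have a fitted effect of over 40% in size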
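Read-out: AMC fluorescence (360 nm excitation, 450 nm emission), four reads over 2 min, first-to-third difference used. Conditions: cruzain 1.5 nM, Z-FR-AMC 2 uM, pH 5.5 acetate, 5 mM DTT, 0.01% Triton X-100.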
NS1 inh: influenza NS1 inhibition; 270,000 compounds, 0.4% hits; AID 2326; Potency, µM (series often up to 46.1 µM), for the others: at the highest dose activity, positive = more growth; calls by dose curve; also: actives are rising curves; nearly all actives have a fitted effect of over 50% in size
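S. cerevisiae expressing influenza A NS1, grown in glucose, washed, then diluted 1:100 into pH 6.0 -URA galactose medium with 23 nl compound. Growth recovery read as OD600; NS1-free strain serves as control.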
* hit, by the source's call; ? = inconclusive; . = no result shown; ! = repeats disagree. Unless noted, calls follow the shape of the dose curve; as a rule, active = well fitted curve in the direction sought with a large enough effect; inconclusive = small, poorly fitted or top-dose-only effect, or another doubt; inactive = no such curve, though single readings can be large; an effect the other way counts as inactive or inconclusive. Potency is read from the fitted curve at half-maximal effect.

SMILES	Cruzain inh noDet	Cruzain Triton	NS1 inh
CC(C)CCNC(=O)c1cc(Sc2ccc(F)cc2F)nc2ccccc12	-10.3%	1.2%	.
O=C(O)C(Cl)Br (stereo not given)	-6.8%	3.3%	.
C/C(=N/O)c1ccc2cc(Br)c3ccccc3c2c1	-0.2%	-6.5%	-4.1%
O=C(CSc1nc2ccccc2o1)Nc1nncs1	3.2%	3.5%	-8.4%
S=C(Nc1ccccc1)Nc1nc2ccccc2n1CCOc1ccccc1	10µM*	4.4%	-21.3%
O=C(/C=C/c1ccc(Cl)c([N+](=O)[O-])c1)Nc1cccnc1	-13.4%	-20.9%	3.1%
Cc1cccc(C2=NN(c3ccccc3)[C@H](CO)[C@H]2c2ccc(Cl)cc2)c1	35.5µM*	0.2%	.
CCCn1c(-c2ccc(F)cc2)nc2c(NCCCN3CCOCC3)nc(C)nc21	-4.0%	7.1%	.
Clc1ccccc1-c1nnc2sc(-c3ccc4c(c3)OCO4)nn12	?	-3.0%	?
C[C@@H]1C(c2ccc(F)cc2)=NN(c2ccccc2)[C@H]1C(=O)N1CCOC1=O	-4.2%	-12.3%	.
CCS(=O)(=O)c1ccc(C(=O)N2CCN(c3nc4c(OC)ccc(C)c4s3)CC2)cc1	?	-9.3%	.
CCCCC(=O)Nc1nc(C)c(-c2csc(Nc3cc(Cl)ccc3OC)n2)s1	10µM*	0.5%	?
CCCNc1nc(NCc2ccccc2OC)c2cnn(C)c2n1	-0.8%	-6.3%	.
COc1ccc(S(=O)(=O)N(CC(=O)N2CCC(C)CC2)c2ccc(C)cc2)cc1	8.1%	-6.8%	.
Cc1nnc(SCc2ccccc2Cl)c2cc3occc3n12	?	-4.8%	.
COc1cccc(/C=N/Nc2ccc([N+](=O)[O-])cn2)c1O	.	.	-65.5%
CC(=O)c1ccc(NC(=O)c2cn(-c3ccccc3)nc2-c2ccc(Br)cc2)cc1	-6.1%	0.5%	.
O=C(NCc1ccco1)c1ccc2c(c1)N(Cc1ccc(Cl)cc1)C(=O)c1ccccc1S2	?	0.6%	.
C/C(=N\NC(N)=S)c1ccc(Cl)s1	0.251µM*	0.562µM*	-43.3%
NS(=O)(=O)c1ccc(NC(=O)CN2CCN(c3ccc(F)cc3)CC2)cc1	-0.4%	0.2%	.
COc1ccccc1CN1CCC2(CC1)CCN(S(=O)(=O)c1ccccc1)CC2	-1.3%	6.6%	.
COc1ccc([N+](=O)[O-])cc1NC(=O)CC(c1ccccc1)c1ccccc1	25.1µM*	-2.5%	15.8%
Cc1cc(-c2csc(NC(=O)c3ccc(=O)[nH]c3)n2)c(C)n1Cc1ccco1	.	.	5.4%
CCOc1ccc(CN2C(=O)c3ccccc3Sc3ccc(C(=O)NCc4ccco4)cc32)cc1	31.6µM*	-4.0%	.
CCOc1ccc(N2C(=O)CC(Sc3nc(-c4cccs4)cc(C(F)(F)F)c3C#N)C2=O)cc1 (stereo not given)	12.6µM*	-19.5%	-6.4%
SMILES	Cruzain inh noDet	Cruzain Triton	NS1 inh
CC(=NCc1ccco1)c1c(O)n(C)c(=O)n(C)c1=O	1.2%	6.3%	-74.9%
O=C(Nc1ccc(-c2nc3ccc(NC(=O)c4cccs4)cc3[nH]2)cc1)c1cccs1	25.1µM*	11.2µM*	1.7%
CC(C)=CCC/C(C)=C/CC/C(C)=C/CSCC(=O)O	-5.5%	-0.6%	.
COc1ccc(CC(=O)NC2CC(=O)N(c3cccc(F)c3)C2)cc1 (stereo not given)	3.5%	0.4%	.
COc1ccccc1N1CCN(C(=O)c2cc3c(=O)oc4ccccc4c3s2)CC1	4.1%	0.5%	.
O=C(c1ccc(-c2ccc(Cl)cc2)o1)N1CCN(c2ccc([N+](=O)[O-])cc2Cl)CC1	7.94µM*	-4.3%	28.4%
Cc1ccc(NC(=O)CN2C(=O)S/C(=C\C(=O)Nc3ccc(Cl)cc3)C2=O)cc1	10µM*	0.1%	-0.8%
CCc1c(C)sc2c1CCN(C(=O)Nc1ccccc1C(=O)OC)C2c1ccc(F)cc1 (stereo not given)	?	0.3%	.
COc1cccc(NC(=O)N2CCN(c3nc(-c4cccc(OC)c4)cs3)CC2)c1	.	.	-0.2%
CCCS(=O)(=O)N1CCC(N2CCN(Cc3ccc(F)cc3)C(=O)C2=O)CC1	-1.7%	1.9%	.
c1ccc2c(c1)CCN2CCN1CCc2ccccc21	10µM*	5.6%	-32.0%
CC(=O)N[C@H](Cc1c[nH]c2ccccc12)C(N)=O	12.4%	1.6%	.
Cc1ccc(CSC2=Nc3sccc3C3=NC(=O)CN23)cc1	20µM*	-8.0%	21.2%
Cc1nnc(NC(=O)CSc2nc3ccccc3o2)s1	-12.8%	1.6%	-3.6%
Cc1cc(C)cc(-n2nnnc2SCC(=O)Nc2nc(-c3ccc(F)cc3)cs2)c1	25.1µM*	5.5%	-3.4%
COc1ccc2c(c1)c(C(C)=O)c(C)n2CCc1ccc(OC)c(OC)c1	.	.	-5.9%
Cc1ccc(S(=O)(=O)CC(=O)Nc2nc3ccccc3s2)cc1	.	.	4.0%
COC(=O)c1ccc(-c2ncc(-c3cccc4ccccc34)o2)cc1	?	20µM*	2.1%
Cc1ccc(C(=O)N2CCN(Cc3cc(=O)n4nc(-c5ccccc5)sc4n3)CC2)cc1	15.2%	3.5%	.
O=C(CSc1nc(C2CC2)nc2sc3c(c12)CCCC3)NCc1ccco1	-28.5%	1.4%	1.3%
C[N+](=O)[O-]	5.5%	5.6%	.
O=C(/C=C/c1cccs1)Nc1ccc(N2CCOCC2)c(S(=O)(=O)Nc2cc(Cl)ccc2Cl)c1	5.01µM*	-3.5%	23.5%
CCS(=O)(=O)n1nc(-c2ccco2)nc1NCc1ccc(C(C)C)cc1	?	-9.8%	.
Cc1cc(Oc2ccc(-c3nnc(-c4ccccc4)o3)cc2[N+](=O)[O-])ccc1Cl	12.6µM*	0.1%	22.9%
Cc1nnc(SCC(=O)N2CC(=O)Nc3ccccc32)n1C	-11.9%	0.6%	0.9%
SMILES	Cruzain inh noDet	Cruzain Triton	NS1 inh
COC(=O)CSc1nc(N)c2c3c(sc2n1)C(c1ccccc1)SC(c1ccccc1)C3 (stereo not given)	12.6µM*	?	6.7%
COc1ccccc1-c1c(C)nn2c(N3CCN(c4ccc(F)cc4)CC3)cc(C)nc12	-4.6%	1.2%	.
COc1ccc(S(=O)(=O)c2c(Nc3ccc(C)cc3C)sc(C(=O)c3ccc(F)cc3)c2N)cc1	5.01µM*	-1.0%	.
CC(C)CCn1c(=O)c2sccc2n2c(CCCC(=O)NC3CCC(C)CC3)nnc12 (stereo not given)	-3.3%	0.8%	.
CCC(C)NC(=O)COC(=O)c1ccccc1OCC(=O)Nc1ccc(Br)cc1 (stereo not given)	14.9%	2.8%	3.8%
COc1cc(NC(=O)Cn2c(=O)n(C(C)C)c(=O)c3oc4ccccc4c32)cc(OC)c1	17.7%	-1.3%	.
COc1ccc2c(c1)C(c1ccccc1OC)CC(=O)O2 (stereo not given)	?	-15.9%	.
CCNc1ncc2nc(CCc3ccccc3)c(=O)n(C)c2n1	11.3%	-12.3%	.
